SMILES strings stand for the structures. About 5,100 (32%) of roughly 16,000 compounds were called active. Not shown: some 25% with an inconclusive outcome. Calls come from the whole dose curve; as a rule, active = well fitted curve in the direction sought with a large enough effect; inconclusive = small, poorly fitted or top-dose-only effect, or effect the other way; inactive = no such curve, though single readings can be large or run the other way. The list shows a part of the results.
% is set by controls: 0 for no effect and ±100 for the full control effect.

Cytochrome P450 3A4 (Homo sapiens), sequence (P08684 whole entry, looked up): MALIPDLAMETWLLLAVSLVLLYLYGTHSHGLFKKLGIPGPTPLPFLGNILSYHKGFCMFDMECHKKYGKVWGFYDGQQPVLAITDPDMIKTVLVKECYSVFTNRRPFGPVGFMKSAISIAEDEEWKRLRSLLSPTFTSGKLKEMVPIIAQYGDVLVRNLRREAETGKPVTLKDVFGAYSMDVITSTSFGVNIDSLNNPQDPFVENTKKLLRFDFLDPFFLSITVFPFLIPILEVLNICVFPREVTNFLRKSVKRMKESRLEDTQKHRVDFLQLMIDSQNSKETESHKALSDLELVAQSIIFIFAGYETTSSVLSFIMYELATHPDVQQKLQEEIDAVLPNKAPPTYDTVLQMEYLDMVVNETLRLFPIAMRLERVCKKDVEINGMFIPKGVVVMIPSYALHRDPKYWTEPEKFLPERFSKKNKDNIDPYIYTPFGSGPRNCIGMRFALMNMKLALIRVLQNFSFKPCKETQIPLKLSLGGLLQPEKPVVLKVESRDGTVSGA

This experiment addresses Cytochrome P450 3A4 (Homo sapiens) (UniProt P08684). As to the kind of experiment: Cytochrome panel assay with activity outcomes. Conditions: recombinant CYP, pro-luciferin dealkylation, luminescence, p450-cyp3a4; series mostly up to 57.1 µM.
As to `Cc1ccc2nc(NC(=O)COC(=O)c3ccc(Br)o3)sc2c1`, the concentration at half-maximal activity (AC50) was 15.8 µM (active).
Take `CN1CCCN(C)C1c1cc([N+](=O)[O-])ccc1O`: the activity, negative = inhibition is -5.36% [at 11.4 µM] (inactive).
`O=C(O)[C@H]1[C@H](C(=O)O)[C@H](C(=O)O)C[C@@H]1C(=O)O`: the activity, negative = inhibition was -3.42% [at 11.4 µM] (inactive).
The same measure, in the same setting: the value for `Oc1cc(O)c2c(c1)O[C@@H](c1ccc(O)c(O)c1)[C@H](O[C@@]1(c3cc(O)c(O)c(O)c3)Oc3cc(O)cc(O)c3[C@H](O)[C@@H]1O)C2` was -19.7% [at 11.4 µM] (inactive).
As for `O=C(c1ccncc1)N1CCC2(CCN(Cc3ccccc3)CC2)CC1`, the AC50 is 15.8 µM (active).
With `O=C(O)CCSCc1ccccc1`, the activity, negative = inhibition was -12.2% [at 11.4 µM] (inactive).
For the molecule `O=S(=O)(O)[C@@H](c1ccccc1)[C@@H](O)c1ccccc1`, the activity, negative = inhibition is -6.22% [at 11.4 µM] (inactive).
As for `c1ccc(CNc2ccnc(-c3ccoc3)n2)cc1`, the AC50 was 10 µM (active).
On the same count and under the same terms, the value for `COc1ccccc1CN1CC[C@@]2(CCCN(C(=O)c3ccco3)C2)C1` was 20 µM (active); that for `C[C@@H](O)[C@H]1C(=O)N2C(C(=O)O)=C(S[C@@H]3CN[C@H](C(=O)N(C)C)C3)[C@H](C)[C@H]12` was “inactive”.
Take `CN(C)c1ccc(-c2ccc3ncnc(NCc4ccccc4)c3c2)cc1`: the AC50 was 2.51 µM (active).
On to `Cc1c(Br)cc(C(=O)NC2CCCCC2)c(C)c1C`, for which the activity, negative = inhibition was -5.25% [at 2.29 µM] (inactive).
As for `COc1ccc(NC(=O)N2CCCC3(CCN(S(=O)(=O)c4ccccc4)CC3)C2)cc1`, the AC50 was 7.94 µM (active).
The same measure, in the same setting: the value for `CC[C@H]1C2=C3C(CC[C@H]4C(OCc5ccc(F)cc5C(F)(F)F)OC[C@](C)([C@@H]34)N(C(=O)OC(C)(C)C)C2)C2COC(=O)OCC21` (stereo partly specified) was 20 µM (active); that for `O=C1C2C3C=CC(C3)C2C(=O)N1c1ncn[nH]1` (stereo unspecified) was “inactive”; that for `Cc1nc2nc(-c3ccc(Cl)cc3)nn2c(C)c1Cl` was “inactive”.
Same read-out and setting: the value for `O=C1C(Cc2ccccc2)C(c2ccccc2)N1c1ccccc1` (stereo unspecified) was “inactive”; that for `CN1CCN(c2ncc3nc(-c4cccs4)c(=O)n(Cc4cccs4)c3n2)CC1` was 10 µM (active); that for `C/C(=N\OC(=O)c1cccc(C)c1)c1sc(-c2ccccc2)nc1C` was “inactive”.
With `CCOCCCNC(=O)CCS(=O)(=O)Cc1ccc(C)cc1`, the AC50 entry is “inactive”.
On the same count and under the same terms, the value for `CC(C)OC(=O)/C(=C\c1ccc2c(c1)c1ccccc1n2C)NC(=O)c1ccccc1` was 1.12 µM (active); that for `CC(C)N=c1cc2n(-c3ccc(Cl)cc3)c3ccccc3nc-2cc1Nc1ccc(Cl)cc1` was “inactive”; that for `Cc1ccc(-n2nnnc2Sc2nc([N+](=O)[O-])nn2C)cc1C` was 15.8 µM (active).
Still for that read-out and setting: the value for `Cc1ccc(/C(O)=C2/C(=O)C(=O)N(CCCn3ccnc3)C2c2ccccn2)cc1` (stereo unspecified) was “inactive”; that for `Cc1cccc(C2NC(=O)c3c(sc(C)c3C)N2)c1O` (stereo unspecified) was 12.6 µM (active).
Turning to `CC(C)OC(=O)C(C#N)c1nc2ccccc2nc1N1CCN(Cc2ccccc2)CC1` (stereo unspecified), the AC50 result was “inactive”.
Take `CCCc1ccc(Oc2cc(C)nc(N3CCOCC3)n2)cc1`: the activity, negative = inhibition was 28.4% [at 0.457 µM] (inactive).
Regarding `O=C(Nc1cccc(C(=O)Nc2ccc(S(=O)(=O)O)c3cc(S(=O)(=O)O)cc(S(=O)(=O)O)c23)c1)Nc1cccc(C(=O)Nc2ccc(S(=O)(=O)O)c3cc(S(=O)(=O)O)cc(S(=O)(=O)O)c23)c1`, the AC50 result was “inactive”.
Same read-out and setting: the value for `c1ccc(-c2ccc3c(c2)c2c4n3CCN=C4CCC2)cc1` was “inactive”.
`CCOc1cc(C2NN=C(c3ccccc3)S2)ccc1OCc1ccccc1Cl` (stereo unspecified): the activity, negative = inhibition was 7.68% [at 2.29 µM] (inactive).
Same read-out and setting: the value for `CC(C)=NOC[C@@H](O)COCc1ccco1` was -14.7% [at 11.4 µM] (inactive).
`O=C(Nc1ccccc1)N1CCSc2cc(Cl)ccc21`: the AC50 entry was “inactive”.
Same read-out and setting: as for `Cc1cc(NC(=O)CN2C(=O)NC(C)(c3ccc(OC(F)F)cc3)C2=O)no1` (stereo unspecified), the entry is “inactive”.
Consider `Cc1ccc(CNC(=O)Cn2c(=O)oc3ccccc32)o1`, for which the activity, negative = inhibition is 1.22% [at 11.4 µM] (inactive).
On the same count and under the same terms, as for `Cc1ccc2[nH]c3c(N4CCc5ccccc5C4)ncnc3c2c1`, the figure is -19.7% [at 2.29 µM] (inactive).
As to `Cc1cc(NC(=O)c2cccc(F)c2)no1`, the AC50 entry was “inactive”.
Regarding `NCC[C@H](N)C(=O)O`, the activity, negative = inhibition is -6.61% [at 11.4 µM] (inactive).
Same read-out and setting: the value for `NS(=O)(=O)c1cc(Br)c(N=Nc2ccc(O)c3ncccc23)c(Br)c1` was -8.46% [at 11.4 µM] (inactive).
For the molecule `Cc1ccc(OCC(=O)NNC(=O)CCC(=O)Nc2ccc(C)cc2C)cc1`, the AC50 result is “inactive”.
For the molecule `CCN(CC(=O)Nc1ccc(N2CCOCC2)cc1)Cc1nc2ccccc2c(=O)[nH]1`, the AC50 result was “inactive”.
Same read-out and setting: as for `FC(F)(F)c1cc(C(F)(F)F)c2ccc(N/N=C/c3cccc(Cl)c3)nc2n1`, the entry is “inactive”; as for `N#C/C(=C\c1ccc(O)c(O)c1)C(=O)c1ccc(O)c(O)c1`, 15.8 µM (active).
For the molecule `COc1cc2c(C(=O)NCc3ccc(C)o3)cn(CC(C)C)c(=O)c2cc1OC`, the activity, negative = inhibition is -15.9% [at 2.29 µM] (inactive).
Same read-out and setting: the value for `CSCC[C@@H]1NC(=O)C/C=C\[C@@H](C)COC(=O)[C@H](C)COC1=O` was -24% [at 11.4 µM] (inactive).
Regarding `N[C@@](CCc1ccccc1)(C(=O)O)c1ccccc1`, the activity, negative = inhibition is -0.157% [at 11.4 µM] (inactive).
For `N[C@@H](CSCc1ccc(I)cc1)C(=O)O`, the activity, negative = inhibition was -8.11% [at 11.4 µM] (inactive).
As for `CCOc1ccc(/C(O)=C2/C(=O)C(=O)N(CCCn3ccnc3)C2c2cccs2)cc1Cl` (stereo unspecified), the AC50 was 0.282 µM (active).
As to `CCOc1ccc(N2C(=O)CN=C2Nc2ccccc2F)cc1`, the activity, negative = inhibition is 3.08% [at 2.29 µM] (inactive).
In the case of `CCOC(=O)N/N=C1/C[C@@H](O)[C@@H](O)[C@@H]2[C@@H]3C(=O)N(CC)C(=O)[C@H]3CC[C@@H]12`, the activity, negative = inhibition was -14.4% [at 11.4 µM] (inactive).
Still for that read-out and setting: the value for `Nc1nc(-c2cccnc2)cc(-c2cc(-c3cccnc3)nc(N)n2)n1` was -3.62% [at 11.4 µM] (inactive).
On to `Cc1nc2cnc(N(C)C)nc2n(CCC#N)c1=O`, for which the AC50 result is “inactive”.
Consider `O=C(NNC(=O)c1cc2cc3ccccc3nc2s1)c1cccc(Cl)c1`, for which the AC50 entry is “inactive”.
In the case of `COc1cc2ccccc2cc1C(=O)Nc1ccc(S(=O)(=O)Nc2cc(C)on2)cc1`, the activity, negative = inhibition was 6.01% [at 11.4 µM] (inactive).
Turning to `O=C(Nc1ccc2c(c1)OCCO2)c1cc2sccc2n1Cc1ccc(F)cc1`, the half-maximal activity concentration (AC50) is 5.01 µM (active).
Same read-out and setting: as for `COc1ccc(C(=O)Nc2nc3c(s2)Cc2cc(OC)ccc2-3)cc1`, the figure is 11.2 µM (active); as for `O=S(=O)(c1ccccc1)N1CCC2(CCCN(Cc3ccncc3)C2)CC1`, 3.98 µM (active).
On to `O=c1c(-c2ccc(Cl)cc2)nc2cnc(N3CCNCC3)nc2n1Cc1cccs1`, for which the AC50 was 5.01 µM (active).
For the molecule `CC1CCCC(n2c(=S)[nH]c3ccccc3c2=O)C1C` (stereo unspecified), the AC50 is 7.94 µM (active).
In the case of `OCC1CCCN(Cc2ccc(-c3ccccc3)cc2)C1` (stereo unspecified), the AC50 result was “inactive”.
Consider `CCOC(=O)C1(S(=O)(=O)c2ccccc2)CCN(Cc2ccccc2)CC1`, for which the half-maximal activity concentration (AC50) was 5.01 µM (active).
As for `COc1ccccc1N/C(=N/S(=O)(=O)c1ccc(C)cc1)c1ccc(Cl)cc1`, the AC50 is 2.24 µM (active).
Still for that read-out and setting: the value for `O=C(Nc1cc(Sc2ccccn2)cc([N+](=O)[O-])c1)c1ccc(Cl)cc1` was 7.94 µM (active).
In the case of `Cc1sc2nc(SCc3nc(-c4cccs4)no3)n(-c3ccccc3)c(=O)c2c1C`, the AC50 result was “inactive”.
Still for that read-out and setting: as for `COc1ccc(OC)c(S(=O)(=O)N2CCC(C(=O)Nc3ccc(C)c(C)c3)CC2)c1`, the figure is 5.01 µM (active).
Same read-out and setting: as for `Cc1ccnc(NS(=O)(=O)c2ccc(N)cc2)n1`, the entry is “inactive”.
On the same count and under the same terms, as for `COc1ccc(C(=O)N2CCCCC2)cc1S(=O)(=O)Nc1ccccc1`, the figure is 12.6 µM (active).
In the case of `Cc1[nH]nc(-c2ccc(O)cc2O)c1-c1ccc(Cl)cc1`, the AC50 was 3.55 µM (active).
Take `Fc1ccc(Nc2ccnc(-c3ccccc3C(F)(F)F)n2)cc1`: the AC50 is 12.6 µM (active).
Still for that read-out and setting: the value for `COc1ccc(C2CC(=O)c3cnc(Nc4cc(C)cc(C)c4)nc3C2)cc1` (stereo unspecified) was 4.47 µM (active); that for `O=C(N/N=C/C=C/c1ccccc1)c1cc2c(ccc3ccccc32)o1` was “inactive”; that for `CN(C)c1ncc2ncc(=O)n(CCc3ccccc3)c2n1` was “inactive”.
As to `COc1ccc(NC2=NC(=S)N(c3ccc(C)cc3)C23CCCCC3)cc1`, the AC50 entry was “inactive”.
Same read-out and setting: as for `COc1cccc(-c2ccc3ncnc(N(C)Cc4ccco4)c3c2)c1`, the figure is 12.6 µM (active).
Regarding `NS(=O)(=O)c1ccc(NCc2cnc3ccccc3n2)cc1`, the activity, negative = inhibition is -7.19% [at 11.4 µM] (inactive).
Regarding `O=C(OCn1nnc2ccccc2c1=O)c1cccnc1`, the AC50 was 8.91 µM (active).
Regarding `CCC(C)(C(=O)NC1CCCC1)N(CC1CCCO1)C(=O)c1ccc2c(c1)OCO2` (stereo unspecified), the AC50 is 3.98 µM (active).
The same measure, in the same setting: the value for `O=c1c(-c2cccs2)nc2cnc(N3CCNCC3)nc2n1C1CC1` was 6.31 µM (active).
Take `c1cncc(-c2nccc(NCc3cccs3)n2)c1`: the AC50 was 1 µM (active).
In the case of `Cc1ccc(/C=C2\OC(=O)c3ccccc32)cc1`, the AC50 was 12.6 µM (active).
The same measure, in the same setting: the value for `COc1ccc(/C=C/C(=O)Oc2cccc(/C=N/NC(=O)COc3c(C)cccc3C)c2)cc1` was “inactive”; that for `CCc1nc(N[C@H](C(=O)O)C(C)CC)c2oc3ccccc3c2n1` (stereo partly specified) was “inactive”.
In the case of `O=C(c1cc(-c2ccc(Cl)cc2Cl)on1)N1CCN(C(=O)c2ccco2)CC1`, the AC50 entry is “inactive”.
On the same count and under the same terms, the value for `Nc1nc(Nc2ccccc2)nc2c1ncn2[C@@H]1O[C@@H](CO)[C@H](O)[C@@H]1O` was “inactive”.
For the molecule `N=C(N)[C@H](N=Nc1ccccc1)C(N)=O`, the activity, negative = inhibition was -11.5% [at 11.4 µM] (inactive).
For `O=C(NCCC1=CCCCC1)C1CCCN(c2nc3ccccc3o2)C1` (stereo unspecified), the AC50 is 12.6 µM (active).
Still for that read-out and setting: as for `O=C(NNC(=O)c1ccccc1)C(=O)N1CCCCC1`, the entry is “inactive”; as for `Nc1ccn([C@@H]2CC[C@H](CO)O2)c(=O)n1`, “inactive”.
For `CS(=O)(=O)Nc1cccc(-c2ccc3ncnc(Nc4ccccc4)c3c2)c1`, the AC50 was 10 µM (active).
For `CC(C)CN1CCC2(CC1)CCN(C(=O)c1cccc(F)c1)CC2`, the AC50 entry is “inactive”.
On the same count and under the same terms, as for `Cc1ccc(S(=O)(=O)N[C@H]2COC(=O)C/C=C\[C@@H](C)[C@H](NS(=O)(=O)c3ccc(C)cc3)COC(=O)C/C=C\[C@H]2C)cc1`, the figure is 3.16 µM (active); as for `O=C(COc1ccc(/C=N/NC(=O)c2ccccc2)cc1)Nc1ccc([N+](=O)[O-])cc1`, “inactive”; as for `CCn1c(SCC(=O)Nc2ccccc2C(=O)OC)nnc1-c1ccc(N)cc1`, 0.631 µM (active).
Regarding `O=C(CCN1C(=O)c2ccccc2C1=O)NC(=S)Nc1cccc(Cl)c1`, the AC50 is 15.8 µM (active).
For `Cn1sc(NC(=O)c2ccccc2Cl)nc1=O`, the AC50 result was “inactive”.
Still for that read-out and setting: the value for `N.N.O=C(O)C1(C(=O)O)CCC1.[Pt]` was 39.8 µM (active); that for `COc1cc(-c2nnc(COC(=O)c3c4c(nc5ccccc35)CCCC4)o2)cc(OC)c1OC` was 4.47 µM (active).

Usually AC50 stands for the concentration giving half of the maximal activity seen.

These data come from PubChem BioAssay AID1851 (National Center for Advancing Translational Sciences (NCATS), 2009).
